Tau fluor counter – Counterscreen qHTS for Inhibitors of Tau Fibril Formation, Fluorescence Polarization; 280,000 compounds, 0.93% hits; AID 1463, 2008; tau K18 P301L Alexa594 fluorescence, heparin fibrillization; Potency, µM (top dose mostly 57.7 µM), for the others: at the top dose activity change, negative = decrease; also: potency is read from the fitted curve at half-maximal effect; nearly all actives have a fitted effect of over 55% in size
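Human K18 P301L tau (15 uM unlabeled plus 0.24 uM Alexa 594-labeled, final) in 100 mM sodium acetate pH 7 was mixed with compound and 20 uM heparin and incubated 6 hr at 37 C.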
Tau FP inhib – qHTS for Inhibitors of Tau Fibril Formation, Fluorescence Polarization; Microtubule-associated protein tau (Homo sapiens), P10636; K18 P301L tau heparin fibrillization, Alexa594 FP, 6 h; Potency, µM (doses to about 57.7 µM), inactives show top-dose activity, negative = inhibition, actives largely listed as inhibitors; 280,000 compounds, 0.39% hits; AID 1468, 2008; also: potency is read from the fitted curve at half-maximal effect; nearly all actives have a fitted effect of over 55% in size
Target sequence (P10636 561-689 P618L limits assumed): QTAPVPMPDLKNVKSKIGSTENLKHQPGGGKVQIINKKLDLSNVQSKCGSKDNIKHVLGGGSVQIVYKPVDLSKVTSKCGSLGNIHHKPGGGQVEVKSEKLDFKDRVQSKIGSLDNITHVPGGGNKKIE
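Recombinant K18 P301L […], labeled with Alexa 594 at 0.24 uM over 15 uM unlabeled; heparin inducer 20 uM final; 37 C, 6 hr; FP endpoint.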
Tau ThT inhib – qHTS for Inhibitors of Tau Fibril Formation, Thioflavin T Binding; AID 1460, 2008; recombinant tau K18 P301L (four-repeat tau fragment), heparin-induced fibrillization, ThT fluorescence; Potency, µM (doses to about 57.4 µM), without a hit: at the highest dose activity, negative = inhibition, usual class: inhibitors; Microtubule-associated protein tau (Homo sapiens), P10636; 270,000 compounds, 2.1% hits; also: potency is read from the fitted curve at half-maximal effect; nearly all actives have a fitted effect of over 55% in size
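Aggregation was driven by heparin (20 uM final) acting on recombinant tau […] bearing P301L in 100 mM sodium acetate pH 7; fibrils were detected with Thioflavin T.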
FBPA coupling cs – qHTS Assay for Inhibitors of Fructose-1,6-bisphosphate Aldolase from Giardia Lamblia: Coupling assay counterscreen; coupling enzyme system counterscreen, AmpLite Red fluorescence; activity change, negative = inhibition, % at 58.2 µM, hits read low; 290,000 compounds, 0.67% hits; AID 2472, 2010; in the data active = activity change below about -30%
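Counterscreen lacking aldolase: glyceraldehyde-3-phosphate coupling-enzyme reagent preincubated 10 min at RT with compound (at 57.5 uM final), then substrate/coupling system with AmpLite Red added; fluorescence read at 525/598 nm after 20 min RT.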
Sfp PPTase inh – qHTS Assay for Inhibitors of Bacillus subtilis Sfp phosphopantetheinyl transferase (PPTase); 4'-phosphopantetheinyl transferase ffp (Bacillus subtilis), Q9F4F7; Biochemical Sfp PPTase activity, qHTS; Potency, µM, for inactives: largest response in the series, negative = inhibition, usual class: inhibitors; 310,000 compounds, 3.5% hits;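 also: the enzyme is Sfp with the accession as filed and its product quenches rhodamine fluorescence; potency is read from the fitted curve at half-maximal effect; 0% = enzyme reaction without inhibitor and -100% = no enzyme wells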
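After 15 min at room temperature with compound, 15 nM Sfp received 5 uM rhodamine-CoA plus 12.5 uM BHQ-2-ybbR (50 mM Hepes pH 7.6, 10 mM MgCl2). Rate came from the fluorescence difference over 30 min, ex 525/em 598 nm.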
G9a block – qHTS Assay for Inhibitors of Histone Lysine Methyltransferase G9a; Histone-lysine N-methyltransferase EHMT2 (Homo sapiens), Q96KQ7; G9a H3K9 monomethylation, AlphaScreen, 2 h; Potency, µM (top dose mostly 102 µM), for the others: at the top dose activity, negative = inhibition, most hits filed as inhibitors; 350,000 compounds, 8.8% hits; also: potency is read from the fitted curve at half-maximal effect; nearly all actives have a fitted effect of over 75% in size
Target sequence (Q96KQ7 913-1193 limits assumed): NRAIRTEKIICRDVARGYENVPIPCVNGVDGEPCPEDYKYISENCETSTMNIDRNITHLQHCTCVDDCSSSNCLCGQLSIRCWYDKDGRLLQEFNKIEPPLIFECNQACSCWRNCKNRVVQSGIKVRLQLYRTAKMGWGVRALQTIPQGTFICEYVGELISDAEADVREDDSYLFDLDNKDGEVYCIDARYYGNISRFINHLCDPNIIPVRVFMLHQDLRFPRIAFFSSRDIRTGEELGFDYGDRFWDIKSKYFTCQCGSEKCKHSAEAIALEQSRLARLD
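G9a (20 nM) was preincubated 15 min with compound, then reacted 2 h at room temperature with 500 nM biotin-H3K9 peptide and 20 µM SAM. Monomethyl-H3K9 detected by AlphaScreen using anti-H3K9me1 antibody.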
Starred values were filed as active, the others as inactive; ? = inconclusive; · = no result given; ! = not active in a repeat; [ ] = dose if it differs, or a comment. An excerpt weighted towards active compounds, which were near 11% of everything screened. Unless noted, calls follow the shape of the dose curve; as a rule, active = well fitted curve in the direction sought with a large enough effect; inconclusive = small, poorly fitted or top-dose-only effect, or another doubt; inactive = no such curve, though single readings can be large; an effect the other way counts as inactive or inconclusive. Unless noted, % is scaled to controls: 0 for no effect and ±100 for the full control effect.

SMILES	Tau fluor counter	Tau FP inhib	Tau ThT inhib	FBPA coupling cs	Sfp PPTase inh	G9a block
COc1ccccc1C(=O)OCC(=O)NC1CCCC1	·	·	·	-1	3%	-6%[2.33 µM]
COc1ccccc1N(CC(=O)N1CCC(C)CC1)S(=O)(=O)c1ccc(C)cc1	-2%	2%	-1%	·	·	1%[59 µM]
COC(=O)c1ccc(N2CCN(CCNC(=O)Nc3ccc(OC)cc3)CC2)cc1	·	·	·	-1	22%	?
CCN1C(=O)/C(=C\c2nc3ccccc3c(=O)n2CC)c2ccccc21	-6%	5%	?	1	-9%	63µM*
O=C(N/N=C/c1ccc(-c2ccc(Cl)c(C(=O)O)c2)o1)c1cc2c(ccc3ccccc32)o1	?	?	·	-11	?	·
O=C(Nc1ccc(Cl)cc1)NC1CCCc2ccccc21 (centres undefined)	-15%	-15%	-8%	-1	4%	·
S=C(NCCc1ccc(Cl)cc1)NCc1ccco1	-25%	-6%	?	-6	?	50µM*
COc1cc(CN2CCCCC2)ccc1OCc1ccccc1	·	·	·	-2	-18%	·
COc1ccc(CCNCCN2CCOCC2)cc1	·	·	·	2	?	3.5µM*
COc1cccc(/C(O)=C/C(=O)C(=O)Nc2ccc(S(=O)(=O)NC(C)=O)cc2)c1	3%	1%	-9%	5	-16%	10µM*
O=C(NCc1ccccc1Cl)c1cnc2sc(N3CCOCC3)nn2c1=O	-3%	2%	-2%	·	·	-17%[59 µM]
CCOC(=O)c1cnc(-n2nc(C)cc2C)nc1Nc1ccc(N(C)C)cc1	?	?	?	3	-12%	0.89µM*
Cc1nc2ccn(Cc3ccco3)c(=O)c2cc1C(=O)NCc1ccccc1F	-3%	-2%	-11%	·	·	-2%[59 µM]
COc1ccccc1CNC(=O)CN1C(=O)CCc2cc(S(=O)(=O)N3CCOCC3)ccc21	3%	0%	6%	·	·	47%[59 µM]
Cc1ccc(C(=O)NN2C(=O)/C(=C/c3cccn3C)SC2=S)cc1	?	0%	5µM*	2	20µM*	?
Clc1ccc(CN2CCCCCC2)cc1	·	·	·	0	1%	13µM*
Cc1cc(NC(=O)CSc2nnc(-c3ccc(Br)o3)n2Cc2ccccc2)no1	-10%	2%	-17%	-26	-7%	-48%[59 µM]
N#CC1=C(SCC(=O)Nc2cccc3cccnc23)NC(=O)C(C#N)C12CCCCC2 (centres undefined)	-23%	1%	-11%	-36*	7%	-16%[12.7 µM]
Cc1cc2ccccn2c1C(=O)c1cc([N+](=O)[O-])cc([N+](=O)[O-])c1	-19%	10%	-11%	-4	4%	32µM*
CCCSC1=C(C#N)C(c2cc(OC)ccc2OC)CC(=O)N1 (centres undefined)	-6%	2%	-4%	0	-7%	-2%[59 µM]
NC(Cc1ccc2nonc2c1)C(=O)O (centres undefined)	-1%	5%	-7%	0	?	13µM*
Cc1cccc2cc(CN(Cc3ccco3)C(=O)c3ccncc3)c(=O)[nH]c12	4%	-1%	-4%	0	50µM*	-8%[12.7 µM]
O=C(NCc1ccccn1)NC12CC3CC(CC(C3)C1)C2	-6%	0%	-9%	1	6%	3%[12.7 µM]
CCn1nc(NS(=O)(=O)c2ccc([N+](=O)[O-])cc2)c2cc3cccc(C)c3nc21	·	·	·	·	5%	18µM*
CN(C)c1ccc(/C=C/c2cc[n+]([O-])cc2)cc1	-8%	3%	?	-2	0%	50µM*
SMILES	Tau fluor counter	Tau FP inhib	Tau ThT inhib	FBPA coupling cs	Sfp PPTase inh	G9a block
O=C(COC(=O)c1ccccn1)c1ccc([N+](=O)[O-])cc1	·	·	·	1	?	11µM*
Cc1ccc(NC(=O)Cn2c(=O)n(CCCCCC(=O)NCc3ccc(F)cc3)c(=O)c3sccc32)cc1C	-25%	-14%	18%	·	·	-4%[59 µM]
COCCN1C=C2C(=O)C(C)(OC(=O)CCc3ccccc3)C(=O)C=C2C=C1c1ccc(C#N)cc1 (centres undefined)	-9%[11.6 µM]	-3%[11.6 µM]	?	-9	-4%	-26%[59 µM]
Cc1ccccc1NC(=O)C(Cc1ccccc1)N1Cc2ccccc2C1=O (centres undefined)	-22%	?	-10%	·	·	-9%[59 µM]
COc1ccccc1NC(=O)CCn1c(=O)oc2cc(Cl)ccc21	-6%	-2%	-2%	·	·	-16%[59 µM]
O=C(C1CCCC1)N1CCN(S(=O)(=O)c2cccc(Cl)c2Cl)CC1	·	·	·	2	9%	-6%
COCCSc1ccccc1C(=O)Nc1cc([N+](=O)[O-])ccc1OC	-17%	-9%	2%	0	17%	40µM*
COc1ccc(S(=O)(=O)Nc2ccc3oc4c(c3c2)C(=O)CC(C)(C)C4)cc1	-19%	-17%	-2%	·	·	0%[59 µM]
Oc1cccc(N2Cc3ccccc3C2)c1	·	·	·	-4	-8%	17%[2.33 µM]
CCN1CCN(c2ncnc3c2sc(=S)n3-c2ccccc2)CC1	-11%	0%	-14%	1	16%	50µM*
S=c1nc(-c2ccccc2)[nH]c2ccccc12	1%	-7%	-11%	0	13%	50µM*
COc1ccc(S(=O)(=O)Nc2ccccn2)cc1	·	·	·	0	12%	·
N#CC1=C(Nc2ccccc2Cl)SC(c2ccccc2O)NC1=O (centres undefined)	-25%	32µM*	?	13	13µM*	14%[2.33 µM]
CC(CCN1CCN=C1Nc1ccccc1)c1ccccc1 (centres undefined)	·	·	·	0	11%	8%
CC(C)Cc1nnc(NC(=O)CS(=O)(=O)Cc2ccccc2)s1	-15%	-6%	?	5	-16%	8.9µM*
Cc1cc2n(n1)C(c1cn(-c3ccccc3)nc1C)Nc1ccccc1-2 (centres undefined)	-19%	-9%	-7%	-4	5%	0%[59 µM]
Clc1ccc(CSc2ncnc3nc[nH]c23)cc1	-2%	-4%	3%	8	3%	?
CC(C)(C)C(=O)/C(=C\c1ccc([N+](=O)[O-])cc1)n1cncn1	-16%	10%	?	-2	14µM*	?
O=[N+]([O-])c1cccc(C2CC(c3ccccc3)=NN2c2ccccc2)c1 (centres undefined)	·	·	·	-4	1%	32µM*
